NS1 function inh – influenza NS1 inhibition; Potency, µM (highest dose often 46.1 µM), for the others: at the highest dose activity, positive = more growth; 270,000 tested, 0.4% active; AID 2326; calls by dose curve; note: actives are rising curves; nearly all actives have a fitted effect of over 50% in size
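Growth recovery, yeast-based: influenza A NS1 expressed in S. cerevisiae causes slow growth, and suppressors are detected by OD600. The parent strain without NS1 is used as positive control.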
Tb PYK inh – inhibitors of Trypanosoma brucei pyruvate kinase; Q57TT1; TbPYK enzyme, Kinase-Glo Plus ATP luminescence, 45 min; Potency, µM (top dose mostly 76.8 µM), for inactives: top-dose activity, negative = inhibition, actives largely listed as inhibitors; 410,000 tested, 0.12% active; note: % is set by controls: 0 for no effect and ±100 for the full control effect; nearly all actives have a fitted effect of over 50% in size
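Readout: single end-point luminescence (Kinase-Glo Plus, 10 min). Reaction conditions were TbPYK/substrate plus 130 uM ADP, 45 min at RT, pH 7.2 TEA buffer. No-enzyme wells served as controls, and data were normalized before concentration-response fitting.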
Giardia FBPA inh – blocks Giardia fructose-bisphosphate aldolase activity. 290,000 tested, 0.71% active. AID 2451. Potency, µM (top dose mostly 59.6 µM), for inactives: top-dose activity, negative = inhibition, hits mostly inhibitors. purified Giardia FBPA; note: % is set by controls: 0 for no effect and ±100 for the full control effect; nearly all actives have a fitted effect of over 55% in size
Target sequence (A8B2U2 whole entry, looked up): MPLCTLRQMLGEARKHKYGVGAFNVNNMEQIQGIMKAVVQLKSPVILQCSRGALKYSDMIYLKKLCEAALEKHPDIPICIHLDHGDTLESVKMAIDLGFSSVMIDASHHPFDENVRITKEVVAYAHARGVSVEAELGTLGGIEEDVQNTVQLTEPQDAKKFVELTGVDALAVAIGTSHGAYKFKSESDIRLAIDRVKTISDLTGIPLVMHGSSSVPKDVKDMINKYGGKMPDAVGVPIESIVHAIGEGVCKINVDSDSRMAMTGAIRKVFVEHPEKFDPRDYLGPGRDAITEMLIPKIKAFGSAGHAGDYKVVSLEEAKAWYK
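Giardia FBPA (40 nM reagent) was preincubated 10 min at RT with compound (up to 57.5 uM final), then substrate plus GAPDH/TPI/NAD/arsenate coupling system with diaphorase/resazurin was added; resorufin fluorescence (525/598 nm) was read after 20 min.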
Sm TGR block – blocks Schistosoma mansoni thioredoxin glutathione reductase; Potency, µM (highest dose often 114 µM), without a hit: at the highest dose activity change, negative = inhibition, actives largely listed as inhibitors; Q962Y6; purified TGR, DTNB reduction, TNB absorbance 405 nm; 360,000 tested, 3% active; note: % is set by controls: 0 for no effect and ±100 for the full control effect; nearly all actives have a fitted effect of over 60% in size
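TGR 20 nM + NADPH 100 uM (dispensed conc.), cpd preinc 15 min RT; start with NADPH (500 uM addition) then DTNB (15 mM addition). Kinetic TNB absorbance, 405 nm filter. Four-parameter Hill fit across titration.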
LmPK inhibitor – blocks Leishmania mexicana pyruvate kinase activity | Q27686 | purified LmPK, Kinase-Glo ATP luminescence, 1 h | Potency, µM (series often up to 57.5 µM), without a hit: top-dose activity change, negative = inhibition, actives largely listed as inhibitors | 290,000 tested, 0.37% active | AID 1721; note: % is set by controls: 0 for no effect and ±100 for the full control effect
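ATP generated from ADP (0.1 mM) and PEP (0.5 mM) by 0.1 nM LmPK over 1 h at room temperature (pH 7.2 imidazole buffer) was detected by coupled luciferase luminescence. Values were normalized to uninhibited and no-enzyme wells.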
RE007 growth inh – less growth of the S. pombe RE007 Vpr strain; S. pombe RE007 Vpr strain, BacTiter-Glo ATP luminescence, 24 h; Potency, µM (titrated, usually from 92.2 µM), for inactives: at the highest dose activity change, negative = less growth, actives largely listed as inhibitors; 360,000 tested, 0.21% active; AID 651644; active = well fitted falling curve with a large enough effect; inconclusive = small, poorly fitted or top-dose-only effect; inactive = no such curve, though single readings can be large or run the other way; note: % is set by controls: 0 for no effect and ±100 for the full control effect; nearly all actives have a fitted effect of over 50% in size
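Fission yeast strain RE007, carrying one chromosomally integrated HIV-1 vpr copy, was seeded at OD 0.01 in PMG+AL medium with 23 nL pinned compound. After 24 h at 30 °C and 99% humidity, viability was read by BacTiter-Glo luminescence.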
* marks the source's active call; other numbers are inactive results; [ ] = remark or other dose. Sampled rows, rich in hits. Any-hit rate of the full collection: about 3.5%. Unless noted, calls come from the whole dose curve; as a rule, active = well fitted curve in the direction sought with a large enough effect; inconclusive = small, poorly fitted or top-dose-only effect, or another doubt; inactive = no such curve, though single readings can be large; an effect the other way counts as inactive or inconclusive. Potency is the fitted concentration of half-maximal effect.

How did Cc1nnc(NC(=O)c2nc(S(=O)(=O)Cc3ccccc3)ncc2Cl)s1 do in these assays?
NS1 function inh: -8.1%; Tb PYK inh: -9.2%; Sm TGR block: 22.4µM*; LmPK inhibitor: -0.2%; RE007 growth inh: -3.7%

What do the screens show for `COc1cc(NS(=O)(=O)c2ccc(NC(=S)NC(=O)c3ccc(F)cc3)cc2)nc(OC)n1`?
NS1 function inh: 22.0%; Tb PYK inh: -4.8%; Giardia FBPA inh: -19.6%; Sm TGR block: 31.6µM*; LmPK inhibitor: 4.5%; RE007 growth inh: -13.1%

How did Cc1ccccc1CNC(=O)C(C)n1nc(C)n2c(cc3occc32)c1=O (stereo not drawn) do in these assays?
Tb PYK inh: -1.5%; Sm TGR block: 0.9%

Results for CC(=O)N1CCOc2cc(S(=O)(=O)Nc3c(C)cccc3C(C)C)c(Cl)cc21 ?
Tb PYK inh: -9.8%; Sm TGR block: 79.4µM*

What do the screens show for `Cc1ccc(C)c(CSc2nc(-c3ccccc3F)nc3c2Cc2c(CO)cnc(C)c2O3)c1`?
Tb PYK inh: 3.4%; Sm TGR block: 1.0%

What do the screens show for `COC(=O)C1=C(O)/C(=C/c2ccc(OCC(=O)Nc3ccc(OC)cc3)cc2)N=C1C`?
Tb PYK inh: -4.3%; RE007 growth inh: 5.5%

What do the screens show for `Cc1nc2nc(CNC(=O)OC(C)(C)C)nn2c(C)c1CCC(=O)NCc1ccccc1Cl`?
Tb PYK inh: 3.7%; Sm TGR block: -5.3%

Results for O=C1c2ccc([N+](=O)[O-])cc2NC(c2ccco2)N1/N=C/c1ccco1 (stereo not drawn) ?
NS1 function inh: 1.8%; Tb PYK inh: -3.7%; Giardia FBPA inh: -23.2%; Sm TGR block: 39.8µM*; LmPK inhibitor: 2.6%; RE007 growth inh: -27.5%

What do the screens show for `O=C(O)c1cccc(Cn2c(Cl)c(/C=N/NC(=O)c3ccccc3O)sc2=O)c1`?
NS1 function inh: 0.7%; Tb PYK inh: -2.9%; Giardia FBPA inh: 13.2%; Sm TGR block: 39.8µM*; LmPK inhibitor: -1.0%; RE007 growth inh: 2.6%

What do the screens show for `CCOc1ccc2nc(NC(=O)c3ccccn3)sc2c1`?
NS1 function inh: -47.8%; Tb PYK inh: -11.4%; Giardia FBPA inh: inconclusive; Sm TGR block: -7.5%; LmPK inhibitor: inconclusive; RE007 growth inh: 14.1µM*

How did CC(C)c1ccc(C(=O)CC2(O)C(=O)N(CCc3ccccc3)c3ccc(Cl)cc32)cc1 (stereo not drawn) do in these assays?
Tb PYK inh: 0.9%; Sm TGR block: -3.8%

Results for CCc1ccc(NC(=O)Cn2ccn(-c3ccc(C)c(C)c3)c(=O)c2=O)cc1 ?
Tb PYK inh: 2.6%; Sm TGR block: 5.7%

Results for COc1ccccc1CNC(=O)c1c(O)nc2cc(C)ccn2c1=O ?
Tb PYK inh: 4.2%; Sm TGR block: 12.8%

What do the screens show for `CCc1nn(CC(=O)NCCCN(CC(C)C)CC(C)C)c(=O)c2cc3sc(C)cc3n12`?
Tb PYK inh: 0.9%; Sm TGR block: -0.4%

Results for CN(C)c1ccc2c(-c3ccccc3)c3ccc(=[N+](C)C)cc-3oc2c1 ?
Giardia FBPA inh: 27.9%

Results for CCOc1ccc(NC(=O)C(=O)NCC(c2cccnc2)N2CCc3ccccc32)cc1 (stereo not drawn) ?
Tb PYK inh: -9.3%; Sm TGR block: 1.2%

What do the screens show for `O=C(Nc1nccs1)c1cn(-c2ccccc2)nc1-c1ccccc1`?
NS1 function inh: 20.7%; Tb PYK inh: -22.6%; Giardia FBPA inh: 3.4%; Sm TGR block: 9.6%; LmPK inhibitor: -2.4%; RE007 growth inh: 3.7%

What do the screens show for `CCC(=O)Nc1ccccc1`?
NS1 function inh: -2.1%; Tb PYK inh: 1.9%; Giardia FBPA inh: 7.8%; Sm TGR block: -21.8%; LmPK inhibitor: -11.7%; RE007 growth inh: 13.0%

How did O=C(CSc1nnc(-c2ccco2)n1-c1ccccc1)NCc1ccco1 do in these assays?
NS1 function inh: 20.7%; Tb PYK inh: -19.1%; Sm TGR block: -29.8%; LmPK inhibitor: -2.0%; RE007 growth inh: 8.7%

How did COc1cc(/C=C2\C(=O)NN(c3ccccc3)C2=O)ccc1OCC(N)=O do in these assays?
Giardia FBPA inh: 6.0%; Sm TGR block: -2.9%; LmPK inhibitor: 7.9%

How did Cc1nc2nc(-c3ccccc3)cn2nc1C do in these assays?
NS1 function inh: -9.8%; Tb PYK inh: -22.7%; Giardia FBPA inh: 1.3%; Sm TGR block: -22.0%; LmPK inhibitor: 12.6µM*; RE007 growth inh: -8.6%

What do the screens show for `O=C(CN1CCN(c2ccc([N+](=O)[O-])cc2)CC1)c1ccccc1`?
NS1 function inh: -1.4%; Tb PYK inh: -2.5%; Giardia FBPA inh: -25.4%; Sm TGR block: 11.2µM*; LmPK inhibitor: 8.6%; RE007 growth inh: -10.0%

How did CCN(CC)CCOCCOC(=O)C(CC)(CC)c1ccccc1 (tested in a mixture with another compound) do in these assays?
Tb PYK inh: -0.9%

How did C=C1C(=O)O[C@@H]2C[C@@H](C)[C@@H]3C4OC4C(=O)[C@@]3(C)[C@@H](O)[C@H]12 (stereo partly drawn) do in these assays?
NS1 function inh: 0.1%; Tb PYK inh: -5.6%; Giardia FBPA inh: 4.8%; Sm TGR block: 39.8µM*; LmPK inhibitor: 0.7%; RE007 growth inh: -2.1%

How did COc1ccc(CNC(=O)c2ccc3c(c2)CCN3S(=O)(=O)c2ccccc2)cc1 do in these assays?
Tb PYK inh: -3.1%; Sm TGR block: -1.9%

What do the screens show for `CC(=O)c1ccc(NC(=O)CSc2nc(-c3cccc(F)c3)nc3c2c(=O)n(C)c(=O)n3C)cc1`?
Tb PYK inh: -7.0%; Sm TGR block: 0.4%

How did CCC(CC)C(=O)Nc1ccc2nc(SCC(=O)N3CCc4ccccc43)sc2c1 do in these assays?
Tb PYK inh: -1.0%; Sm TGR block: 3.0%

Results for Cc1sc2c(c1C)c(=O)n(-c1ccccc1)c(=O)n2CC(=O)c1ccc(Cl)cc1 ?
Tb PYK inh: -2.0%; Sm TGR block: 1.0%

Results for Cc1ccc(-n2nnnc2CCl)cc1 ?
NS1 function inh: 14.1%; Tb PYK inh: -5.1%; Giardia FBPA inh: -15.4%; Sm TGR block: 5.62µM*; LmPK inhibitor: -2.3%; RE007 growth inh: 16.1%

What do the screens show for `Cc1ccc(OCC(=O)Nc2cccc(C(=O)OCc3cc(=O)n4c(C)csc4n3)c2)cc1`?
Tb PYK inh: 0.0%; Sm TGR block: -0.3%

Results for COC(=O)c1ccccc1NC(=S)N(Cc1ccc2c(c1)OCO2)Cc1cc2ccc(C)cc2[nH]c1=O ?
NS1 function inh: inconclusive; Tb PYK inh: 21.3%; Giardia FBPA inh: -2.9%; Sm TGR block: 1.0%; LmPK inhibitor: -1.7%; RE007 growth inh: 7.8%

Results for COC(=O)CCCC1=CC2=C(c3ccccc3)C(=O)C(C)(OC(=O)C3CCCC3)C(=O)C2=CN1CCc1ccccn1 (stereo not drawn) ?
NS1 function inh: 2.9%; Tb PYK inh: -5.1%; Giardia FBPA inh: inconclusive; Sm TGR block: 28.2µM*; LmPK inhibitor: 1.8%[11.5 µM]; RE007 growth inh: 0.8%

High-throughput results (PubChem BioAssay)
